Test [1] has as its target Aldehyde dehydrogenase, mitochondrial (Homo sapiens) (UniProt P05091). In words: qHTS for Inhibitors of the Aldehyde Dehydrogenase Family (ALDH2) Primary screen (AID 2061308).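 Note: plate controls were vehicle for no effect and reference inhibitor for full effect; nearly all actives have a fitted effect of over 55% in size.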 Background: Quantitative high-throughput screening tests each substance at several concentrations.
The target in test [2] is Retinaldehyde dehydrogenase 3 (Homo sapiens) (UniProt P47895). In words: qHTS for Inhibitors of the Aldehyde Dehydrogenase Family (ALDH1A3) Primary screen (AID 2061315).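 Note: plate controls were DMSO vehicle for no effect and reference inhibitor for full effect.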

Inconclusive results are not listed. Values without a mark were called inactive. Active and inactive are the calls of the source. Calls come from the whole dose curve; as a rule, active = well fitted curve in the direction sought with a large enough effect; inconclusive = small, poorly fitted or top-dose-only effect, or another doubt; inactive = no such curve, though single readings can be large; an effect the other way counts as inactive or inconclusive.

Among the data in PubChem BioAssay (NCATS) are Potency and activity change, negative = inhibition values, retold here.

With `CCOc1ccc(S(=O)(=O)n2c(C)nc3ccccc32)cc1`, the Potency result in test [1] and in test [2] was “inactive” throughout.
With `C=C1C(O)CC2C(C(=O)O)=COC(O[C@@H]3O[C@H](COC(=O)c4ccc(O)cc4)[C@@H](O)[C@H](O)[C@H]3O)C12` (some centres not stated), the Potency result in test [1] and in test [2] was “inactive” throughout.
In the case of `CC1(CO)CC[C@]2(C(=O)O[C@@H]3O[C@H](CO)[C@@H](O)[C@H](O)[C@H]3O)CC[C@]3(C)C(=CCC4[C@@]5(C)C[C@H](O)[C@H](O[C@@H]6OC[C@@H](O)[C@H](O)[C@H]6O)[C@@](C)(CO)C5CC[C@]43C)C2C1` (some centres not stated), the Potency entry in test [1] and in test [2] was “inactive” in each case.
Turning to `CC1C(=O)CC2C3CCC(C(=O)O)C12CC3(C)CO` (configuration not stated), the Potency result in test [1] and in test [2] was “inactive” in each case.
As for `C[C@H](CCC(=O)O)[C@H]1CC[C@H]2[C@@H]3C[C@H](O)[C@@H]4C[C@H](O)CC[C@]4(C)[C@H]3CC[C@]12C`, the Potency result in test [1] and in test [2] was “inactive” each time.
`O=C(/C=C/c1ccc(O)cc1)N[C@@H](Cc1ccc(O)cc1)C(=O)O`: the Potency entry in test [1] and in test [2] was “inactive” throughout.
As to `C=C1CCC2C(C)(C(=O)O)CCCC2(C)C1CC/C(C)=C\CO` (configuration not stated), the Potency result in test [1] and in test [2] was “inactive” throughout.
As to `CC1(C)CCCC2(C)C1C(=O)C=C(C(=O)O)C2(O)C(=O)O` (configuration not stated), the Potency entry in test [1] and in test [2] was “inactive” in each case.
Take `NC1Nc2ccccc2C1(N)CC1NC(=O)C(Cc2ccccc2)NC(=O)C(Cc2ccccc2)NC1=O` (configuration not stated): the Potency entry in test [1] and in test [2] was “inactive” each time.
For `COc1ccc(CN2CCN(C(c3ccc(F)cc3)c3ccc(F)cc3)CC2)c(OC)c1OC`, the Potency entry in test [1] and in test [2] was “inactive” throughout.
For `NC(=O)Nc1cc(-c2cccc(F)c2)sc1C(=O)NC1CCCNC1` (configuration not stated), the Potency result in test [1] and in test [2] was “inactive” each time.
Consider `CC(O)/C=C/C1(O)C(C)C(O)C(O[C@@H]2O[C@H](CO)[C@@H](O)[C@H](O)[C@H]2O)CC1(C)C` (some centres not stated), for which the Potency entry in test [1] and in test [2] was “inactive” throughout.
With `COc1ccc(F)cc1-c1cc(NC(=O)[C@@H]2CCCNC2)ncc1Cl`, the Potency result in test [1] and in test [2] was “inactive” each time.
As for `CC1=C2CC(=O)C(C)CC/C=C(\C)CC2(O)OC1=O` (configuration not stated), the Potency entry in test [1] and in test [2] was “inactive” throughout.
For the molecule `CC(C)(O)c1ccc2c(c1)C(=O)CC1[C@](C)(CO)CCC[C@]21C` (some centres not stated), the Potency result in test [1] and in test [2] was “inactive” each time.
As to `O=C(O)Cc1cn([C@@H]2O[C@H](CO)[C@@H](O)[C@H](O)[C@H]2O[C@@H]2O[C@H](CO)[C@@H](O)[C@H](O)[C@H]2O)c2ccccc12`, the Potency entry in test [1] and in test [2] was “inactive” throughout.
`COc1cc(Cc2cnc(N)nc2N)c(C(C)C)cc1OC`: the Potency entry in test [1] and in test [2] was “inactive” in each case.
As to `CC(C)Oc1ccc(-c2nc(-c3cccc4c3CCC4NCCC(=O)O)no2)cc1C#N` (configuration not stated), the Potency result in test [1] and in test [2] was “inactive” each time.
For `C/C(=C/CO)CC[C@H]1[C@]2(C)C[C@H](O)CC(C)(C)[C@H]2CC[C@]1(C)O`, the Potency entry in test [1] and in test [2] was “inactive” in each case.
With `C[C@@H](Nc1cc(NS(=O)(=O)N2CCC2)nc(SCc2cccc(F)c2F)n1)[C@@H](O)CO`, the Potency entry in test [1] and in test [2] was “inactive” in each case.
Take `OC[C@H]1O[C@@H](OC[C@H]2O[C@@H](OCc3ccccc3)[C@H](O)[C@@H](O)[C@@H]2O)[C@H](O)[C@@H](O)[C@@H]1O`: the Potency entry in test [1] and in test [2] was “inactive” each time.
For `CC1OC(O[C@@H]2[C@H](O)[C@@H](OC3OC(CO)C(O)C(O)C3O)[C@H](OC(=O)[C@]34CCC(C)(C)C[C@H]3C3=CCC5[C@@]6(C)CC[C@H](O[C@@H]7O[C@H](C(=O)O)[C@@H](O)[C@H](O[C@@H]8OC[C@@H](O)[C@H](O)[C@H]8O)[C@H]7O[C@@H]7O[C@H](CO)[C@H](O)[C@H](O)[C@H]7O)[C@@](C)(C=O)C6CC[C@@]5(C)[C@]3(C)C[C@H]4O)O[C@@H]2C)C(O)C(O)C1OC1OCC(O)C(O)C1O` (some centres not stated), the activity change, negative = inhibition in test [1] is 2.11% [at 11.2 µM]; in test [2] it was 11.9% [at 11.2 µM].
`CC1(C)CC[C@]2(C(=O)O[C@@H]3O[C@H](CO)[C@@H](O)[C@H](O)[C@H]3O)CC[C@]3(C)C(=CCC4[C@@]5(C)C[C@H](O)[C@H](O[C@@H]6O[C@H](C(=O)O)[C@@H](O)[C@H](O)[C@H]6O)[C@@](C)(CO)C5CC[C@]43C)C2C1` (some centres not stated): the activity change, negative = inhibition in test [1] was 12.5% [at 11.2 µM]; in test [2] it was 11% [at 11.2 µM].
With `C=C1C(OC(C)=O)CCC2(C)CC3(O)OC(=O)C(C)=C3CC12` (configuration not stated), the Potency entry in test [1] and in test [2] was “inactive” throughout.
As to `CNc1nc(Cc2ccccc2)nc2c1CCNC[C@@H]2C`, the Potency entry in test [1] and in test [2] was “inactive” each time.
With `C=C1CCC2C(C)(C(=O)O)CC(O)CC2(C)C1CC/C(C)=C/C(=O)O` (configuration not stated), the Potency entry in test [1] and in test [2] was “inactive” throughout.
